RE007 growth inh – qHTS Assay for Inhibitors of the HIV-1 protein Vpr. Potency, µM (doses to about 92.2 µM), for inactives: top-dose activity change, negative = less growth, hits mostly inhibitors. 360,000 compounds, 0.21% hits. S. pombe RE007 Vpr strain, BacTiter-Glo ATP luminescence, 24 h; active = well fitted falling curve with a large enough effect; inconclusive = small, poorly fitted or top-dose-only effect; inactive = no such curve, though single readings can be large or run the other way; note: potency is the fitted concentration of half-maximal effect; % is set by controls: 0 for no effect and ±100 for the full control effect; nearly all actives have a fitted effect of over 50% in size
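Fission yeast strain RE007, carrying one chromosomally integrated HIV-1 vpr copy, was seeded at OD 0.01 in PMG+AL medium with 23 nL pinned compound. After 24 h at 30 °C and 99% humidity, viability was read by BacTiter-Glo luminescence.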
SARS PLpro yeast-1 – qHTS of Yeast-based Assay for SARS-CoV PLP | S. cerevisiae expressing SARS-CoV PLpro, growth rescue | AID 485353, 2010 | 330,000 compounds, 0.19% hits | Potency, µM (doses to about 32.9 µM), for inactives: at the top dose activity, positive = growth rescue, hits mostly activators; calls by dose curve; note: potency is the fitted concentration of half-maximal effect; 0% is about no effect; nearly all actives have a fitted effect of over 55% in size
LmPK inhibitor – qHTS Assay for Inhibitors of Leishmania Mexicana Pyruvate Kinase (LmPK) | Q27686 | purified LmPK, Kinase-Glo ATP luminescence, 1 h | Potency, µM (series often up to 57.5 µM), for inactives: at the highest dose activity change, negative = inhibition, usual class: inhibitors | 290,000 compounds, 0.37% hits | AID 1721, 2009; note: potency is the fitted concentration of half-maximal effect; % is set by controls: 0 for no effect and ±100 for the full control effect
Target sequence (Q27686 whole entry, looked up): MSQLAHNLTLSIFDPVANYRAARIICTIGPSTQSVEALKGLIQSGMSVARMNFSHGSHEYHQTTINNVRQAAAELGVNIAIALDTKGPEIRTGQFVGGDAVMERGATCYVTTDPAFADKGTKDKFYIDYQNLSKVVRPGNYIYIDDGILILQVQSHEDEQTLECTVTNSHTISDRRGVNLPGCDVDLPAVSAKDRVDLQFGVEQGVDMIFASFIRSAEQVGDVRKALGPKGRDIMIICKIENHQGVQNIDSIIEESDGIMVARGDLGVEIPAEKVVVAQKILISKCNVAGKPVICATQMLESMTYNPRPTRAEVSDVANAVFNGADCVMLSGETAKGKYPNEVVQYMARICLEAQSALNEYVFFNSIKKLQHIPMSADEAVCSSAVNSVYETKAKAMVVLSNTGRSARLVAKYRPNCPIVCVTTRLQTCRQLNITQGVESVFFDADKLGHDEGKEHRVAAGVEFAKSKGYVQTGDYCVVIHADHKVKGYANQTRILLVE
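qHTS format; LmPK 0.1 nM; substrates PEP 0.5 mM and ADP 0.1 mM. One-hour room-temperature incubation, then coupled luciferase luminescence; 0.5 nM enzyme wells mark activation.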
Tb PYK inh – qHTS of Trypanosoma Brucei Inhibitors. 410,000 compounds, 0.12% hits. TbPYK enzyme, Kinase-Glo Plus ATP luminescence, 45 min. AID 624173, 2012. Potency, µM (highest dose often 76.8 µM), without a hit: at the top dose activity, negative = inhibition, usual class: inhibitors; note: potency is the fitted concentration of half-maximal effect; % is set by controls: 0 for no effect and ±100 for the full control effect; nearly all actives have a fitted effect of over 50% in size
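Glycolytic pyruvate kinase of T. brucei was incubated with substrate, test compound and 130 uM ADP for 45 minutes at room temperature. Luminescent Kinase-Glo Plus signal was measured after 10 minutes.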
AMA1-RON2 inh – qHTS for Inhibitors of AMA1-RON; Towards Development of Antimalarial Drug Lead: Primary Screen | Plasmodium falciparum AMA1 (3D7) - RON2 peptide interaction | AlphaScreen AMA1-biotinylated RON2 peptide binding | Potency, µM (series often up to 58.2 µM), for the others: top-dose activity change, negative = inhibition, usual class: inhibitors | 360,000 compounds, 0.2% hits | AID 720542, 2013;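 note: potency is the fitted concentration of half-maximal effect; 0% = vehicle wells and -100% = peptide control; nearly all actives have a fitted effect of over 45% in size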
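AMA1 (3D7) with his tag at 25 nM final met compounds first, then biotinylated RON2 peptide at 25 nM; detection used donor plus acceptor beads, 10 µg/mL apiece, read by AlphaScreen after 30 min at room temperature.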
LmPK confirm – Confirmation Assay for Inhibitors of Leishmania Mexicana Pyruvate Kinase (LmPK) | 150 compounds, 40% hits | Potency, µM (titrated, usually from 57.5 µM), for inactives: top-dose activity change, negative = inhibition, most hits filed as inhibitors | purified LmPK, Kinase-Glo ATP luminescence, 1 h | shares compounds with LmPK inhibitor;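 active = compounds giving a full or partial concentration-response curve, as inhibitors or activators; inconclusive = weak, top-dose-only or unclear curve responses; inactive = no response at any tested dose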
SARS PLpro yeast-2 – qHTS of Yeast-based Assay for SARS-CoV PLP: Hit Validation; AID 652038, 2013; calls only; shares compounds with SARS PLpro yeast-1; 1,000 compounds, 19% hits; yeast expressing SARS-CoV PLpro, growth phenotype rescue; call rule not given here
Starred values were filed as active, the others as inactive; [ ] = another dose, or the depositor's remark. A selection: hits, their analogues and other compounds. The true share with any hit is near 0.81%. Unless noted, calls come from the whole dose curve; as a rule, active = well fitted curve in the direction sought with a large enough effect; inconclusive = small, poorly fitted or top-dose-only effect, or another doubt; inactive = no such curve, though single readings can be large; an effect the other way counts as inactive or inconclusive.

`CCCCc1ccc(NC(=S)NN2CCOCC2)cc1` gave RE007 growth inh 9%, SARS PLpro yeast-1 10µM*, LmPK inhibitor 3%, Tb PYK inh -2%, AMA1-RON2 inh 60% and SARS PLpro yeast-2 active.
For Cn1c2ccccc2n2c(=O)c(=O)n(CC(=O)c3ccc(Cl)cc3)nc12 the results were RE007 growth inh 16%, SARS PLpro yeast-1 11µM*, LmPK inhibitor -7%, Tb PYK inh -2%, AMA1-RON2 inh 7% and SARS PLpro yeast-2 inactive.
`Cc1nn(C)c(C)c1/C=C1/CC2C3CC=C4CC(O)CCC4(C)C3CCC2(C)C1=O` (configuration not stated) gave RE007 growth inh 23%, SARS PLpro yeast-1 13µM*, LmPK inhibitor 3%, Tb PYK inh 1%, AMA1-RON2 inh inconclusive and SARS PLpro yeast-2 inactive.
For CC(O)(c1ccc(F)c(F)c1)c1nc(-c2ccncc2)cs1 (configuration not stated) the results were RE007 growth inh 6%[18.4 µM], Tb PYK inh 2% and AMA1-RON2 inh 11%.
`CN(Cc1ccccc1OCCO)CC1CCCN(CCc2ccc(Cl)cc2)C1` (configuration not stated) gave RE007 growth inh -5%, SARS PLpro yeast-1 -1%, LmPK inhibitor -4%, Tb PYK inh 6% and AMA1-RON2 inh -2%.
Screening CC1=CC(C)(C)N(C(=O)c2ccccc2)c2ccc(C)cc21 returned SARS PLpro yeast-1 -19%, LmPK inhibitor -1%, Tb PYK inh 2%, AMA1-RON2 inh 0% and LmPK confirm 5%.
COc1ccc(-c2nc(-c3ccccn3)no2)cc1 was read as RE007 growth inh inconclusive, SARS PLpro yeast-1 -5%, LmPK inhibitor 1.6µM*, Tb PYK inh inconclusive, AMA1-RON2 inh 13% and LmPK confirm 6.5µM*.
For COCCNC(=S)NC(=O)CC12CC3CC(CC(C3)C1)C2 the results were RE007 growth inh -5%, SARS PLpro yeast-1 inconclusive, LmPK inhibitor -1%, Tb PYK inh 6%, AMA1-RON2 inh -13% and SARS PLpro yeast-2 active.
`CCOc1ncccc1C(=O)OCC(=O)Nc1ccc2c(c1)CCC2` gave RE007 growth inh 3%, SARS PLpro yeast-1 inconclusive, Tb PYK inh 9%, AMA1-RON2 inh 10% and SARS PLpro yeast-2 inactive.
For CCOC(=O)C(Cc1ccccc1)C(=O)Nc1cccc(C)c1 (configuration not stated) the results were RE007 growth inh -29%, SARS PLpro yeast-1 22µM*, LmPK inhibitor 2%, Tb PYK inh -13%, AMA1-RON2 inh -2% and SARS PLpro yeast-2 inactive.
Screening CCNC(C)Cc1ccc2c(c1)OCO2 (configuration not stated) returned Tb PYK inh 6%[157 µM].
For O=C(N/N=C/c1sc2ccccc2c1O)c1cccc2ccccc12 the results were RE007 growth inh 6%, SARS PLpro yeast-1 2.8µM*, LmPK inhibitor -2%, Tb PYK inh 1%, AMA1-RON2 inh 27% and SARS PLpro yeast-2 inactive.
`CCOC(=O)CCCCC(=O)c1[nH]c(=O)[nH]c1CSc1nc(-c2ccccc2)c(C#N)c(=O)[nH]1` gave RE007 growth inh 8%, SARS PLpro yeast-1 1%, LmPK inhibitor 3%, Tb PYK inh 1% and AMA1-RON2 inh inconclusive.
CSCCC(NC(=O)COc1ccccc1)C(=O)N(C)Cc1ccc(Cl)cc1Cl (configuration not stated) was read as RE007 growth inh -1%, SARS PLpro yeast-1 -7%, Tb PYK inh 2% and AMA1-RON2 inh -9%.
CCc1ccc(S(=O)(=O)NCCc2csc3nc(-c4ccccc4)nn23)s1 was read as Tb PYK inh 1%.
CC(C)C(=O)NC(c1cccs1)c1cc([N+](=O)[O-])c2cccnc2c1O (configuration not stated) was read as RE007 growth inh 0%, SARS PLpro yeast-1 inconclusive, LmPK inhibitor 3%, Tb PYK inh -17%, AMA1-RON2 inh 18% and SARS PLpro yeast-2 inactive.
For Fc1cccc(CN2CCc3nc(Nc4ccc5c(c4)OCCO5)ncc3C2)c1F the results were Tb PYK inh -4%.
Cc1cc(C)cc(NC(=O)C(=O)NCc2ccccn2)c1 was read as RE007 growth inh -4%, SARS PLpro yeast-1 inconclusive, LmPK inhibitor -4%, Tb PYK inh -9%, AMA1-RON2 inh 17% and SARS PLpro yeast-2 inactive.
`COc1cc2c(cc1OC)C(c1ccc(Br)cc1)NCC2` (configuration not stated) gave RE007 growth inh 4%, Tb PYK inh 4% and AMA1-RON2 inh 9%.
COc1ccc(-c2noc(CSc3nnc(-c4ccc(Cl)cc4)n3C)n2)cc1OC was read as Tb PYK inh -7%.
Screening COc1cc(CCN)c(OC)cc1Br returned Tb PYK inh 4%[157 µM].
For Cc1nc(N/N=C\c2ccc3c(c2)OCO3)sc1C the results were RE007 growth inh -8%, SARS PLpro yeast-1 7.1µM*, LmPK inhibitor 9%, Tb PYK inh -13%, AMA1-RON2 inh 74% and SARS PLpro yeast-2 active.
CCn1c(O)c(/C=N/NC(=O)c2ccncc2)c(=O)n(CC)c1=S was read as RE007 growth inh 9%, SARS PLpro yeast-1 inconclusive, LmPK inhibitor 4%, Tb PYK inh -9%, AMA1-RON2 inh 64% and SARS PLpro yeast-2 inactive.
CN(C)S(=O)(=O)Nc1ccc(-c2cn3ccsc3n2)cc1 was read as Tb PYK inh -1%.
`C[C@@H](NC(=O)[C@@H]1CCCN1C(=O)[C@@H]1CCCN1C(=O)OC(C)(C)C)c1ccccc1` gave RE007 growth inh 11%, Tb PYK inh 2% and AMA1-RON2 inh 4%.
Cc1ccc(C(=O)/C=C/C(=O)c2ccc(C)cc2)cc1 was read as RE007 growth inh -17%, SARS PLpro yeast-1 -9%, LmPK inhibitor 4µM*, Tb PYK inh inconclusive, AMA1-RON2 inh -15% and LmPK confirm inconclusive.

High-throughput results as filed in PubChem.
